# Screening results as filed in PubChem BioAssay.
# Mdm2 MdmX PPI – inhibitors of human Mdm2/MdmX interaction; SaOS-2 split-luciferase Mdm2/MdmX complementation, luminescence; O15151+Q00987; inhibition, % at 8 µM; hit rate 3% among 330,000;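 active means inhibition of at least 50% at 8 µM in the primary screen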
# Beta apoptosis – beta cell apoptosis inhibition | INS-1E cytokine-induced death, ATP luminescence, 48 h; percent of positive-control rescue, neutral wells zero | protection from apoptosis, % (no concentration beside the values) | AID 435005 | hit rate 0.8% among 300,000;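 active means Every replicate reaches about 75%, or at least half do and their mean reaches it too, limit read from the data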;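 further: higher means more ATP so stronger rescue from cytokine killing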
# Gli-Sufu block – blocks Gli-Sufu signaling in a luciferase reporter; Sufu-KO-LIGHT fibroblasts, Gli luciferase reporter luminescence; inhibition, % at 5 µM; hit rate 0.74% among 340,000; AID 588413;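 active means inhibition above about 55%, limit read from the data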
# CSC inhib – cancer stem cell inhibition | inhibition, % at 7.5 µM | hit rate 1.1% among 300,000 | cancer stem cell-like cells viability, luminescence; in the data active means inhibition above about 75%; tested in HMLE shEcad cells
# MPTP block – blocks calcium-induced mitochondrial swelling | isolated mouse mitochondria, Ca2+ swelling absorbance, 30 min | inhibition, % at 10 µM | hit rate 1.4% among 360,000 | AID 602449;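 active means inhibition of 50% or more, scaled per plate between neutral and stimulator controls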
# GRIN3A LBD mod – modulates the human NR3A ligand-binding domain; Tm shift relative to glycine control, % at 25 µM; NR3A LBD differential scanning fluorimetry, Tm shift; 0% = protein alone, 100% = glycine-bound protein; hit rate 2.5% among 340,000;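 active means melting temperature shift of at least 10% of the positive control shift, at one fixed dose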
# Rh123 counter – Rhodamine 123 counter-screen of mitochondrial pore hits. shares compounds with MPTP block. isolated mitochondria, membrane potential, Rhodamine 123 fluorescence. inhibition, % at 10 µM. hit rate 78% among 5,000; in the data active means inhibition above about 22%
# MPTP swell DR – dose response confirmation of mitochondrial permeability transition pore inhibitors. shares compounds with MPTP block. isolated mitochondria swelling, absorbance. IC50, µM. hit rate 58% among 780. AID 651561; in the data active means IC50 below about 20 µM
# MPTP cs DR – active in counter-screen for permeability transition pore inhibitors | IC50, µM | hit rate 49% among 780 | AID 651564 | isolated mitochondria counterscreen, fluorescence read-out | shares compounds with MPTP block; in the data active means IC50 below about 80 µM
# Hits are given with their value; . = inactive; ? = inconclusive; / = no result given. A selection: hits, their analogues and other compounds. The true share with any hit is near 6.6%.
SMILES,Mdm2 MdmX PPI,Beta apoptosis,Gli-Sufu block,CSC inhib,MPTP block,GRIN3A LBD mod,Rh123 counter,others
COC(=O)c1ccc(NC(=S)NC2CCCCC2C)cc1 (stereo not drawn),.,.,.,.,98,.,94,
COc1ccc(Cn2c(C)c(C)c(C#N)c2NC(=O)Nc2cccc(Cl)c2)cc1,.,.,.,.,74,.,70,
O=[N+]([O-])c1ccc2c(c1)C(=NO)c1cc(Cl)c(Cl)cc1-2,/,/,.,/,61,.,36,
CCOC(=O)/C(C#N)=C1\Nc2ccccc2N=C1N(CC(C)C)CC(C)C,.,.,.,?,.,.,/,
COc1ccccc1CNc1nc(NCC2CC2)nc2ccsc12,/,/,/,/,80,/,92,
O=c1oc2ccccc2c(NCc2ccc(Cl)cc2)c1[N+](=O)[O-],.,.,.,.,54,.,73,
CCOC(=O)c1c(NC(=O)CSc2nnc(-c3cccnc3)o2)sc(C(C)=O)c1C,.,.,.,.,75,.,.,MPTP swell DR=.;MPTP cs DR=13
CN(C)S(=O)(=O)c1ccc(Cl)c(C(=O)Nc2nc3ccccc3[nH]2)c1,.,.,.,.,.,.,/,
Nc1ccccc1-c1ccccc1N,.,.,.,.,.,.,/,
Cc1ccc(S(=O)(=O)NCc2ccc(C(=O)NCCN(Cc3ccccc3)C(C)C)cc2)cc1,.,.,.,.,51,.,71,
O=[N+]([O-])c1cc(Br)c(O)c(/C=N/Nc2nnnn2-c2cccc3ccccc23)c1,.,/,.,.,56.0,.,34.1,
COc1cccc(-c2cc(C(=O)Nc3c(C)nn(Cc4ccccc4)c3C)no2)c1,.,.,.,.,.,.,/,
Cc1noc(C(F)(F)F)c1C(=O)NNC(=O)c1ccccc1,.,.,.,.,.,.,/,
Cc1ccc(NC(=O)NNC(=O)c2cc3ccccc3cc2O)cc1C,.,.,.,.,.,.,/,
COC(=O)C1(CC2CC(c3cccc(Br)c3)=NO2)CCN(C(=O)OC(C)(C)C)CC1 (stereo not drawn),.,.,.,.,54,.,57,
O=[N+]([O-])c1cc([N+](=O)[O-])c2cccnc2c1Oc1ccccc1O,/,.,.,.,70,.,80,
O=C(Nc1nc2c(s1)CCCC2)c1nn(Cc2ccccc2)c(=O)c2ccccc12,.,.,.,.,59,.,.,MPTP swell DR=.;MPTP cs DR=.
